About 720 (0.36%) of roughly 200,000 compounds were called active. Roughly 8% stayed inconclusive and do not appear here. Calls come from the whole dose curve; as a rule, active = well fitted activation curve with a large enough effect; inconclusive = small, poorly fitted or top-dose-only effect, or effect the other way, or another doubt; inactive = flat fitted curve, though single readings scatter. Some of the results follow.
The molecules below were run against Lysosomal alpha-glucosidase (Homo sapiens) (UniProt P10253) (assay: qHTS Assay for Activators of Human alpha-Glucosidase as a Potential Chaperone Treatment of Pompe Disease). Details: purified enzyme, 4-MU-alpha-glucoside fluorescence, 20 min; series mostly up to 76.9 µM.
Outline: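 Fluorogenic assay, 4 nM enzyme, 400 uM 4-methylumbelliferyl-[…], pH 5.0 citrate/phosphate buffer with 0.005% Tween-20, compounds up to 77 uM, 20 min at room temperature. NaOH/glycine stop, Ex 365/Em 440 nm; AC50 from Hill fits.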
Note: nearly all actives have a fitted effect of over 80% in size.
Potency is the fitted concentration of half-maximal effect.

Potency, active:
CC1CN(C(=O)c2cc3c(=O)n4ccccc4nc3s2)CC(C)O1 (stereo not drawn) 35.5 µM
O=C(Nc1cccc(-c2cn3cccnc3n2)c1)c1ccco1 28.2 µM
O=c1oc2c(CN3CCOCC3)c(O)c(Cl)cc2c2c1CCCC2 31.6 µM
CCCCCOC(=O)c1c(N)n(CCOC)c2nc3ccccc3nc12 35.5 µM
COCCn1c(N)c(C#N)c2nc3ccccc3nc21 35.5 µM
O=c1oc2cc(O)ccc2cc1-c1ccc(F)cc1 25.1 µM
Cc1cc(NCCCO)n2c(nc3ccccc32)c1C#N 35.5 µM
COc1ccc(-c2cc(C(F)(F)F)n3nc(C(=O)NCCN4CCOCC4)cc3n2)cc1 44.7 µM
Cc1ccc(N(C)S(=O)(=O)c2cccc(C(=O)Oc3ccc4c(C)cc(=O)oc4c3)c2)cc1 31.6 µM
CCN(CC)Cc1c(O)c(Cl)cc2c(C)cc(=O)oc12 35.5 µM
CCN1c2ccccc2-c2nc3ccccc3n2C1c1cccs1 (stereo not drawn) 35.5 µM
O=C1c2cnc3ncnn3c2CC2c3ccccc3CCN12 (stereo not drawn) 12.6 µM
COC(=O)C1=CN(Cc2cccs2)C=C(C(=O)OC)C1c1cccc(OC)c1OC 25.1 µM
Cc1cc2c(C)cc(=O)oc2c2c1NCCC2 35.5 µM
Cc1cc(=O)oc2cc(NS(=O)(=O)c3ccc(F)cc3)ccc12 35.5 µM
CC1C2=C(CC(C)(C)CC2=O)NC2=C1C(=O)CC(C)(C)C2 35.5 µM
N#Cc1cc2c(=O)n3ccccc3nc2n(-c2ccc(Cl)cc2)c1=O 35.5 µM
CCNc1nc(C)c2cc(Br)c(=O)n(CC)c2n1 35.5 µM
Nc1ccc(-c2nc3ccc(N)cc3o2)cc1 35.5 µM
CC(C)OCCCn1c(-c2ccco2)nc2nc3ccccc3nc21 35.5 µM
O=c1oc2c(CN3CCCCC3)c(O)ccc2c2c1CCCC2 35.5 µM
Fc1cccc(-n2c(-c3ccco3)nc3nc4ccccc4nc32)c1 6.31 µM
C=CCn1cc(-c2ccccc2)cc(C#N)c1=O 35.5 µM
CC(C)C(=O)Nc1c2c(nc3ccccc13)N(C)CC2 35.5 µM
CCOC(=O)c1cc2ccc(OC(=O)c3ccco3)cc2oc1=O 35.5 µM
CCn1c(=N)c(C(=O)NCCCOC)cc2c(=O)n3cccc(C)c3nc21 28.2 µM
CC(C)CCNc1nc(-c2ccco2)c2c(c1C#N)CCCC2 31.6 µM
COCCN1C=C(C(=O)OC)C(c2ccccc2Cl)C(C(=O)OC)=C1 31.6 µM
Cc1cc(-n2c(=O)c(C#N)cc3c(=O)n4cccc(C)c4nc32)no1 35.5 µM
CCN(CC)Cc1c(O)c(Cl)cc2c(C)c(C)c(=O)oc12 35.5 µM
N#Cc1cnn2c3c(cnc12)C(=O)N1CCc2ccccc2C1C3 (stereo not drawn) 3.98 µM
Cc1cc(N2CCC(C)CC2)nc2ccc(N3C(=O)CCC3=O)cc12 31.6 µM
Cn1c(C(=O)N2COCC2(C)C)cc2c(=O)n3ccccc3nc21 35.5 µM
CC(=O)c1cc2cc(O)ccc2o1 35.5 µM
CCc1c(C)c2ccc(O)c(CN(C)C)c2oc1=O 35.5 µM
CC(C)(C)c1cc(C(F)(F)F)c(C#N)c(=O)[nH]1 35.5 µM
CCC(=O)N1N=C(c2ccc(NS(=O)(=O)CC)cc2)CC1c1ccc(C)cc1 (stereo not drawn) 35.5 µM
COC(=O)C1=CN(CC2CCCO2)C=C(C(=O)OC)C1c1ccsc1 (stereo not drawn) 35.5 µM
CCNc1cc2oc(=O)c(CN3CCOCC3)c(C)c2cc1C 31.6 µM
CCc1cc(=O)oc2cc(OC(C)=O)cc(OC(C)=O)c12 35.5 µM
COc1cccc2c(=O)c3c(cnn3C)n(C)c12 31.6 µM
CCCn1c(=NC(C)=O)c(C(=O)OCC)cc2c(=O)n3ccccc3nc21 35.5 µM
COc1ccc(-c2cc(=Nc3c(C)n(C)n(-c4ccccc4)c3=O)c3ccccc3o2)cc1 35.5 µM
FC(F)(F)c1cc(-c2cccs2)nc2ncnn12 28.2 µM
Cc1cc(=O)oc2c(CN3CC(C)OC(C)C3)c(O)c(Cl)cc12 (stereo not drawn) 10 µM
Cc1cc(=O)oc2c(CN3CCC(C)CC3)c(O)c(Cl)cc12 35.5 µM
Nc1nc2nc(-c3ccc(F)cc3)cc(C(F)(F)F)n2n1 25.1 µM
O=c1c(-c2nnc(SCc3ccc(Cl)cc3)o2)cccn1Cc1ccccc1 39.8 µM
COc1ccc2c(c1)c1ncn(Cc3ccco3)c(=O)c1n2C 35.5 µM
CCCn1c(=O)[nH]c(=O)c2c(C(=O)OCC)cc(-c3cccs3)nc21 35.5 µM
C=CCNC(=O)c1c(N)n(-c2cccc(S(N)(=O)=O)c2)c2nc3ccccc3nc12 25.1 µM
Cc1cc(=O)oc2c(CN3CCCCC3)c(O)c(Cl)cc12 31.6 µM
O=c1c(-c2nnc(SCc3ccc(Cl)c(Cl)c3)o2)cccn1Cc1ccccc1 35.5 µM
O=c1oc2c(CN3CCOCC3)c(O)ccc2c2c1CCCC2 35.5 µM
Nc1nc2nc(-c3ccc(Cl)cc3)cc(C(F)(F)F)n2n1 31.6 µM
COc1ccccc1C1CN(c2ccc(F)cc2F)N=C1c1cccs1 (stereo not drawn) 28.2 µM
Cc1cccn2c(=O)c3cc(C#N)c(=O)n(CCCN4CCOCC4)c3nc12 35.5 µM
CCCCC1(C)Nc2ccccc2-c2nc3ccccc3n21 (stereo not drawn) 35.5 µM
CCCCCCc1cc2cc(C(=O)NCc3ccccc3)c(=N)oc2cc1O 35.5 µM
CC(C)c1ccc2oc3nc(N)c(C(=O)O)cc3c(=O)c2c1 35.5 µM
COCCN1C=C(C(=O)OC)C(c2cc(Br)c(OC)c(OC)c2)C(C(=O)OC)=C1 35.5 µM
N#Cc1ccc2c(c1)nc1ccccn12 35.5 µM
CSc1cnc2c(=O)n(C)c(=O)[nH]c2n1 35.5 µM
Cc1nc2cc3ccccc3cc2c(=O)[nH]1 25.1 µM
CC1OC(Oc2ccc3ccc(=O)oc3c2-c2c(O)ccc3cc(Oc4ccc5ccc(=O)oc5c4)c(=O)oc23)C(O)C(O)C1O (stereo not drawn) 39.8 µM
COc1ccc(-c2cc(C(F)(F)F)n3nc(N)nc3n2)cc1 35.5 µM
Fc1ccc(N2N=C(c3cccs3)CC2c2ccccc2)cc1 (stereo not drawn) 31.6 µM
CCCCCCc1cc2cc(C(N)=O)c(=N)oc2cc1O 31.6 µM
CCOc1ccc(C2C(C(=O)OC)=CN(CCOC)C=C2C(=O)OC)cc1 35.5 µM
Fc1ccc(C2CC(c3cccs3)=NN2c2ccccc2)cc1 (stereo not drawn) 31.6 µM
CCCOc1ccc2cc(-c3ccccn3)c(=O)oc2c1 39.8 µM
Fc1ccccc1N1CC(c2ccccc2)C(c2cccs2)=N1 (stereo not drawn) 35.5 µM
CCCCCCc1cc2cc(S(=O)(=O)c3ccc(F)cc3)c(=O)oc2cc1O 31.6 µM
N#Cc1cc2ccccc2nc1N 39.8 µM
COc1cccc(C2CN(c3ccc(F)cc3F)N=C2c2cccs2)c1OC (stereo not drawn) 39.8 µM
CCN1CCN(Cc2c(O)c(Cl)cc3c(C)cc(=O)oc23)CC1 35.5 µM
CCOC(=O)C1=CN(C)C=C(C(=O)OCC)C1c1ccsc1 31.6 µM
Cc1cc(=O)oc2c(CN3CCN(C)CC3)c(O)c(Cl)cc12 35.5 µM
COc1ccccc1C1CN(c2ccccc2)N=C1c1cccs1 (stereo not drawn) 39.8 µM
CCCCn1c(=O)[nH]c(=O)c2c(C(=O)OCC)cc(-c3cccs3)nc21 35.5 µM
Cc1cc(N2CCOCC2)nc2ccc(NC(=O)CCC(=O)N3CCCC(C)C3)cc12 (stereo not drawn) 39.8 µM
Nc1nc2nccc(-c3ccc(Cl)cc3)n2n1 22.4 µM
N#Cc1cc2c(=O)n3ccccc3nc2n(CCCN2CCOCC2)c1=O 35.5 µM
COc1ccc2cc(/C=N/NC(=O)CN(c3ccccc3)S(=O)(=O)c3ccccc3)c(Cl)nc2c1 35.5 µM
COCCCNC(=O)c1c(N)n(-c2cccc(S(N)(=O)=O)c2)c2nc3ccccc3nc12 35.5 µM
COC(=O)C1=CN(C)C=C(C(=O)OC)C1c1ccsc1 35.5 µM
CCCC1(C)Nc2ccccc2-c2nc3ccccc3n21 (stereo not drawn) 31.6 µM
Cc1[nH]nc2c1-c1nc3ccccc3nc1C(C)(C)C2 28.2 µM
O=c1[nH]c(=O)n(Cc2ccccc2)c2nc(-c3ccco3)cc(C(F)(F)F)c12 31.6 µM
CCCOc1ccc(C2C(C(=O)OC)=CN(CCOC)C=C2C(=O)OC)cc1 35.5 µM
Oc1ccc(N=Cc2ccc(-c3cccs3)s2)cc1 31.6 µM
CCOC(=O)c1nc2nc(-c3cccs3)cc(C(F)(F)F)n2n1 14.1 µM
O=c1oc2c(CN3CCOCC3)c(O)ccc2c2c1CCC2 25.1 µM
CCCn1c(=O)c2c(C(=O)OCC)cc(-c3ccco3)nc2n(CCC)c1=O 35.5 µM
C=CCn1c(=O)c(C#N)cc2c(=O)n3ccccc3nc21 35.5 µM
COCCn1c(=O)[nH]c(=O)c2c(C(F)(F)F)cc(-c3cccs3)nc21 28.2 µM
O=c1oc2cc(Oc3c([N+](=O)[O-])cc(C(F)(F)F)cc3[N+](=O)[O-])ccc2c2c1CCCC2 35.5 µM
Nc1nc2nc(-c3cccs3)cc(C(F)(F)F)n2n1 28.2 µM
